# Assay results from ChEMBL document CHEMBL3988442, “University of Dundee, Small-Polar-MMV Screening Library” (2021).
# Out of some 48,000 compounds screened, about 13,000 (27%) showed an effect of 50% or more. The list shows a part of the results.
# Tested on: Wolbachia pipientis
# Experiment: Anti-Wolbachia Cell-Based Screen
# Type: functional
# Set-up: scale not given: in the data most compounds retested in dose-response had high values
# Conditions: 5 µM
row,SMILES,Percent Effect [%]
1,COC(=O)C1CN(Cc2ccccc2C(C)(C)C#N)CCO1 (configuration not stated),1.007
2,CN(C)C[C@H]1OC[C@@H]2CCN(S(=O)(=O)c3ccccc3)C[C@@H]21.O=C(O)C(F)(F)F,-5.753
3,O=C(NCCOCCO)c1cccnc1Oc1ccc(Cl)cc1,144.4
4,Cc1cc(OCC(=O)N2CCCC(c3noc(C)n3)C2)no1 (configuration not stated),0.3444
5,Cl.OC1(Cn2ccc3ncccc32)CCN(Cc2ccccc2F)CC1,103.8
6,O=C(NCCc1cccs1)[C@]12COC[C@H]1CN(Cc1ccccn1)C2.O=C(O)C(F)(F)F.O=C(O)C(F)(F)F,-75.28
7,CC(C)(C)NS(=O)(=O)c1ccc(NC(=O)C2CC2)cc1,-16.45
8,Cc1cc(N2CCC(N(C)C(=O)c3ccccc3)CC2)nc(C)n1,-0.5132
9,CCC[C@H]1CN(C2CCOCC2)C[C@@H]1NC(=O)CCn1ccnc1C,0.5076
10,COc1ccc(OC2CCN(C(=O)C(C)Cn3cccn3)CC2)cc1 (configuration not stated),-7.925
11,Cc1noc(C)c1C1CCCN1C(=O)CN1CC2(CCNCC2)OC1=O (configuration not stated),-18.41
12,CC(Nc1ccc(CN2CCCC2=O)cc1)C(=O)N(C)CCC#N (configuration not stated),4.456
13,Cc1ccc(NS(=O)(=O)c2cnn(-c3ccccc3)c2)c(C(=O)O)c1,131.3
14,CC(C)CN1CCC2(Cc3ccccc3NC2=O)C1 (configuration not stated),2.79
15,CN(CCc1cnn(C)c1)C(=O)Cn1c(=O)[nH]c2ccccc21,117.9
16,COc1ccc(S(=O)(=O)NCC(c2cccn2C)N(C)C)c(C)c1 (configuration not stated),5.566
17,c1csc(-c2nc(CNC3CCc4ncnn4C3)co2)c1 (configuration not stated),-0.5039
18,COCc1csc(NC(=O)NCc2ccsc2)n1,-7.736
19,Cc1cc(C(=O)NC2CC(=O)N(C(C)C)C2=O)c(C)n1C(C)C (configuration not stated),-25.95
20,CC1(C)[C@H]2CC=C(CN3CCCn4nc(C(=O)O)cc4C3)[C@@H]1C2,-7.582
21,COc1ccc(CN(C)C(=O)CCc2c(C)nc(C)[nH]c2=O)cc1OC,10.21
22,COc1ccc(F)cc1CSCC(=O)N(CCC#N)CCC#N,-2.312
23,CC(C)N1[C@@H](C(=O)NCC2CC2)C[C@@H]2CN(Cc3ccco3)C[C@@H]21,96.03
24,COc1ccc(OC2CCN(C(=O)c3ccc(C(C)=O)s3)CC2)cc1,-8.42
25,Cc1[nH]nc2ncc(C(=O)N3CCN(C(C)(C)C)CC3)cc12,13.12
26,Cn1cc(C2(C)CN(C(=O)COc3ccccc3F)CCO2)cn1 (configuration not stated),-6.052

row,SMILES,Percent Effect [%]
1,O=C(Cc1cccc(O)c1)NCCCNC(=O)c1cccc(F)c1,107.1
2,Cc1cccc(CN2CCCC(c3nccs3)C2)n1 (configuration not stated),160.1
3,CCSCCNC(=O)c1cnc(-c2ccccc2)nc1O,-4.027
4,CC(c1nc(C(C)(C)C)no1)N1CCC(N2CCCC2)CC1 (configuration not stated),-1.947
5,CCc1nc(C2CCCN2C(=O)c2nccnc2N)no1 (configuration not stated),-19.66
6,Cc1ccc(CN(C(=O)NCC(c2cccs2)N(C)C)C2CC2)o1 (configuration not stated),16.5
7,CC(C)CC(NC(=O)CN(C)C(=O)c1ccco1)c1cccs1 (configuration not stated),25.03
8,CCc1ncc(C(=O)N2CCn3c(CC)nnc3C2)s1,-2.408
9,CN1C(=O)C2(CCN(CC3CCC3)C2)c2ccccc21.O=C(O)C(F)(F)F (configuration not stated),10.05
10,CC(C)n1nc(CN2CCOCC2)c2c1CN(C(=O)c1ccno1)C2.O=C(O)C(F)(F)F,102.9
11,Cc1nn(Cc2ccc(F)cc2)c2[nH]nc(N)c12,12.93
12,CN(Cc1ccncc1)C(=O)[C@H]1CSCN1C(=O)OC(C)(C)C,103.4
13,Cn1ccnc1NC[C@@H]1CCC[C@@H]2CN(Cc3nccs3)C[C@@H]21.O=C(O)C(F)(F)F,-0.855
14,Cc1ncsc1C(=O)NC1CCN(c2ncccc2C#N)CC1,3.03
15,O=C(NCc1nncn1C1CC1)C1(c2cccc(F)c2)CCOCC1,0.3927
16,COc1ccccc1-c1cc(C(=O)N(C)C)c2cnn(C)c2n1,108
17,CC(C)NC(=O)[C@@H]1CN(Cc2ccc3c(c2)OCO3)C[C@H]2OCC[C@H]21.O=C(O)C(F)(F)F,-18.01
18,COCCO[C@H]1CCN(Cc2cnn(C)c2)[C@H]1Cc1cccnc1,86.22
19,CCOC(=O)CNC(=O)N1CCOC(CCc2ccccc2)C1 (configuration not stated),-4.892
20,NC(=O)NC(=O)CCSCc1coc(-c2cccc(Cl)c2)n1,85.07
21,Cc1nc(CN(C)C(=O)Nc2cccc(COC(C)C)c2C)no1,-7.168
22,O=C(NC1CC(=O)N(C2Cc3ccccc3C2)C1)c1cc[n+]([O-])cc1 (configuration not stated),5.46
23,Cc1nc(CO[C@H]2CN(C(=O)c3ccc[nH]3)[C@@H]3COC[C@H]23)cs1.O=C(O)C(F)(F)F,-0.1564
24,Cc1csc(N(C)C(=O)C(c2c(F)cccc2Cl)N(C)C)n1 (configuration not stated),1.249
25,Cc1nc(N2CCCCC2)ncc1-c1cc(O)[nH]n1,24.53
26,CCc1cnc(CN(C(C)=O)C2CCN(CCN3CCCCC3)C2)o1 (configuration not stated),112.7
